This is a sample that favours compounds with a hit; in the whole collection about 2.7% have one here.
KDM5B inhibitor – KDM5B demethylase inhibition; Q9UGL1; KDM5B demethylase, FDH-coupled NADH fluorescence (FDH is formaldehyde dehydrogenase); Potency, µM (highest dose often 57.7 µM), actives largely listed as inhibitors; 2.6% of 220,000 active; AID 1347165; active = well fitted inhibition curve with a large enough effect; inconclusive = small, poorly fitted or top-dose-only effect; inactive = no such curve, though single readings can be large or run the other way; note: potency is the fitted concentration of half-maximal effect; 0% is about no effect; nearly all actives have a fitted effect of over 70% in size
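Measured: NADH fluorescence change, 30 min, RT. System: KDM5BΔAP 200 nM final, H3K4me3 peptide, α-KG, Fe(II), ascorbate, NAD⁺ plus FDH, pH 7.5 HEPES. Compounds: titrated, 10 min pre-incubation with enzyme.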
IP6K1 inh – blocks human inositol hexakisphosphate kinase 1; 0.81% of 140,000 active; IP6K1 kinase, ADP-Glo luminescence, 2 h; stronger effect = lower value; activity change, % (series mostly up to about 58 µM); Q92551; in the data active = activity change below about -25%; note: % is set by controls: 0 for no effect and ±100 for the full control effect
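ADP-Glo luminescence measures ADP made by human IP6K1 during a 2 h RT reaction with ATP/IP6 (mix at 1.3 mM/130 uM); top library doses 57.5 and 19.1 uM final.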
Starred values were filed as active, the others as inactive; i = inactive; u = inconclusive; x = no result given.

SMILES	KDM5B inhibitor	IP6K1 inh
CC(C(=O)NCC1CCCCC1)n1cnc2c1c(=O)n(C)c(=O)n2C (stereo not given)	i	x
CCNC(=O)c1ccc2c(c1)C1(CCCN(C)C1)CN2C (stereo not given)	32µM*	-10
CCc1ccc(CNC(=O)c2cc3c(=O)oc4ccc(C)cc4c3s2)cc1	u	13
CN(C)c1cccc(C(=O)N2CCN(c3cc(-c4ccc(Cl)cc4)[nH]n3)CC2)c1	32µM*	7
COC(=O)C1=C(C)N=C2SC=C(CC(=O)N3CCCC3)N2C1c1cccc(OC)c1OC (stereo not given)	u	4
Cn1ncc2c(C(=O)N3CCC(c4ccccc4)CC3)cc(-c3cccc(F)c3)nc21	x	-5
CC(C)c1ccc([S+](=O)([O-])c2nnn3c2nc(NCc2ccncc2)c2ccccc23)cc1	79µM*	-2
C[C@H](C(=O)N1CCCC1)C1CC[C@@]2(C)Cc3sc(-c4ccccc4)nc3[C@@H](C)[C@@H]2[C@H]1O (stereo not given in full)	32µM*	-9
CCn1cnnc1-c1nn(C)c2c1CN(C(=O)CCC1CCCC1)CC2	22µM*	-11
Cc1c[nH]c2ccccc12	x	13
COc1ccc(-c2cc(-c3ccc4cn[nH]c4c3)cn3cncc23)cn1	10µM*	-8
O=C(NC1CC(c2nnc(CO)n2C2CC2)C1)c1cccn2cnnc12 (stereo not given)	28µM*	8
c1ccc(C2=Nn3c(nnc3-c3ccccn3)SC2)cc1	i	x
COc1cc(NC(=O)c2cc3c(N4CCSCC4)nc(C)cn3n2)c(OC)cc1Cl	u	5
CN(C)S(=O)(=O)c1cccc(NC(=O)c2ccc(OCc3cn4ccccc4n3)cc2)c1	i	x
O=C(CSc1ncnc2nc[nH]c12)NCCc1c[nH]c2ccc(Cl)cc12	i	x
COc1cccc(C(=O)NC2CCCN(Cc3ccc(-c4cc(C)cc(C)c4)cc3)C2)c1 (stereo not given)	x	3
Cc1noc(C)c1-c1nccc2c(=O)cc(N(C)c3ccccc3)oc12	u	-11
COc1ccccc1C(=O)COC(=O)Cc1ccc(Cl)cc1Cl	i	x
Cc1[nH]c(=O)c(C#N)cc1C(=O)N1CCC2(CC1)C(=O)Nc1ccccc12	22µM*	9
COC(=O)c1c(NC(C)=O)c2cc(NC3CCN(C(C)=O)CC3)cnc2n1CC1CCCO1 (stereo not given)	20µM*	8
O=C(c1cccc2ccccc12)N1CCC(c2nc3ccccc3o2)CC1	i	x
COc1ccc(C(=O)N2CCCC3(C2)Nc2cccnc2NC3=NCc2ccccc2)cc1 (stereo not given)	28µM*	0
COc1ccc(-c2ccnc(N[C@H]3CO[C@H]4[C@@H]3OC[C@@H]4NC(=O)CCCC(=O)O)n2)cc1	32µM*	-3
Cn1c2c(c3cc(F)ccc31)CN(C(=O)Nc1ccccc1)CC2	u	-3
SMILES	KDM5B inhibitor	IP6K1 inh
COCCNC(=O)c1ccc2c(c1)C1(CCN(C)C1)CN2Cc1csc(C)n1 (stereo not given)	u	4
CC(C)(C)C(=O)N1CCC(c2nn(-c3ccccc3)c(=O)[nH]2)CC1	i	12
Cc1ccc2c(C(=O)N(C)C)cnn2c1	32µM*	0
CCCc1noc(-c2cccn3c(CNC(=O)c4cc(Cl)ccc4F)nnc23)n1	22µM*	12
CC(C)CC(=O)Nc1cc2c(cc1Sc1ccccc1Cl)n(C)c(=O)n2C	i	x
COc1ccccc1CNc1ncncc1-c1nc(-c2ccccc2)no1	32µM*	-5
CCOCC1(C)COc2ccc(C(=O)Nc3cccnc3)cc2N1 (stereo not given)	u	1
O=C(Nc1cccc(F)c1)[C@@H]1OCCN(C2CC2)[C@H]1c1ccccc1	x	21
CN1CCN(c2ccc(-c3cn(C)c(=O)n4cc(CNc5ccccc5)nc34)cn2)CC1	28µM*	-8
CCc1nc2ccc(C(=O)NCc3cccc(Br)c3)cc2nc1CC	u	10
Clc1ccc(Cl)c(-c2ccc(CNCC3CCNCC3)o2)c1	i	x
CN(C)C[C@@H]1CN(c2ccccn2)C[C@H]1NC(=O)c1cccs1	u	10
Cc1nc(NC2CCCC2)ncc1C(=O)O	u	-3
COC(=O)c1c(SC)nc2ccccc2c1OCc1cc(C)ccc1C	i	40
CN(C)c1ccc(C(=O)C(=O)c2ccccc2)cc1	i	x
c1csc(-c2nc(NC3CCCC3)c3ccccc3n2)c1	i	x
COc1ccc(OC)c(NC(=O)N2CCc3nc(-c4ccccc4)[nH]c3C2)c1	x	27
O=C(Cc1ccccc1)N1CCN(c2ccc3nnc(-c4ccccc4)n3n2)CC1	x	26
O=C(NC1CC(c2nnc(CO)n2C2CC2)C1)c1ccc(F)cc1Cl (stereo not given)	i	14
Cc1ccc(NC(=O)C(C)Sc2ccc(C)cc2C)cc1 (stereo not given)	i	x
CN(C)CCNC(=O)c1nc2nc(-c3ccccc3)c(Cl)cc2n1C	40µM*	12
COCc1ncc(C)n1CCNC(=O)c1ccc(C)[nH]c1=O	22µM*	-16
Cc1nc(NCc2ccc3c(c2)OCO3)c2c3c(sc2n1)CCCC3	i	x
CCC(CC)NC(=O)C1CCN(C2=NS(=O)(=O)c3ccccc32)CC1	i	x
O=C(NCc1nnc2ccc(-c3ccccc3)nn12)c1ccc[nH]1	i	-5
SMILES	KDM5B inhibitor	IP6K1 inh
COC(=O)c1ccccc1SCC(=O)C12CC3CC(CC(C3)C1)C2	i	x
COc1ccc(S(=O)(=O)NCC2CCCN(Cc3ccc(-c4ccco4)cc3)C2)cc1 (stereo not given)	28µM*	-5
O=C(c1ccc2nnc(-c3ccc(F)cc3)n2c1)N1CCOCC1	i	7
Cc1cc(NCCN2CCNC2=O)n2nc(C)cc2n1	18µM*	4
O=C(Cc1ccc(F)cc1)Nc1cc(-c2ccccn2)nn1-c1ccccc1	x	-18
N#Cc1c(/N=C/c2cccc(Br)c2)sc2c1CCCC2	i	x
O=C(O)CC1(CC(=O)Nc2ccccc2NS(=O)(=O)c2ccc(F)cc2)CCCCC1	i	x
CC(C)c1cccc(C(C)C)c1NC(=O)N1CCc2c(c3cc(F)ccc3n2C)C1	25µM*	-3
CCc1noc(-c2ccn3c(CNC(=O)Cc4ccccc4Cl)nnc3c2)n1	16µM*	25
CC(CCc1ccccc1)NC(=O)C1CN(C2CCCCC2)C(=O)N1 (stereo not given)	x	-1
O=C1CN(Cc2ccc(-c3cccs3)cc2)CCN1c1ccc(Cl)nn1	79µM*	13
Cc1ccc(-c2ccccc2CN2CCN(C(=O)c3ccccc3)CC2)cc1Cl	x	-8
O=c1ncn(CC2CC2)c2ccc(-c3ccc(F)cc3F)nc12	32µM*	-10
